# The supplement of paper PMC9694430
# Counter-ions that a name gives are not always drawn.
# Legend:
# Test in all cases: thermal shift delta Tm vs DMSO control; higher = stronger stabilization (binding)
# Details in all cases: 12.5 µM; protein concentration 2 µM
# LOC_OS02G45750-cb003 = tested on: LOC_OS02G45750-cb003
# In short: (§1)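 Thermal shift values come from differential scanning fluorimetry on purified rice kinase domains made in E. coli, with melting temperatures obtained from Boltzmann fits. Samples of 19.5 μl held 2 μM kinase, 100 mM potassium phosphate pH 7.5, 150 mM NaCl, 10% glycerol, 5 × SYPRO Orange and compound in DMSO, and were heated from 25°C to 95°C at 0.05°C/s. Each shift is a triplicate mean relative to the DMSO-only protein sample.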
# LOC_OS02G54510-cb004 = tested on: LOC_OS02G54510-cb004
# In short: as §1
# LOC_OS03G04050-cb001 = tested on: LOC_OS03G04050-cb001
# In short: as §1
# LOC_OS03G12390-cb001 = tested on: LOC_OS03G12390-cb001
# In short: as §1
# LOC_OS03G27990-cb004 = tested on: LOC_OS03G27990-cb004
# In short: as §1
# LOC_OS03G50450-cb001 = tested on: LOC_OS03G50450-cb001
# In short: as §1
# LOC_OS03G50810-cb003 = tested on: LOC_OS03G50810-cb003
# In short: as §1
# LOC_OS04G35114-cb001 = tested on: LOC_OS04G35114-cb001
# In short: as §1
# LOC_OS04G38480-cb003 = tested on: T1, LOC_OS04G38480-cb003
# T1 sequence (whole entry): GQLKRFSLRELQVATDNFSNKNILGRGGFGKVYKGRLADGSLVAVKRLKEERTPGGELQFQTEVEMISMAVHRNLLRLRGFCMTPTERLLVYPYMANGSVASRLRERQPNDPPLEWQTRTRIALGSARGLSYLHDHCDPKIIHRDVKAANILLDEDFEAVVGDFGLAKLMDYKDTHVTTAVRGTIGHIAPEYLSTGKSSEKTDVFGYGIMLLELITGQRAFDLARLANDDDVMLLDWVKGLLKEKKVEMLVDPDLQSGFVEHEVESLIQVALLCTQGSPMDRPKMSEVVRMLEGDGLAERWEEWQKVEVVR
# In short: as §1
# LOC_OS04G41100-cb001 = tested on: T2, LOC_OS04G41100-cb001
# T2 sequence (whole entry): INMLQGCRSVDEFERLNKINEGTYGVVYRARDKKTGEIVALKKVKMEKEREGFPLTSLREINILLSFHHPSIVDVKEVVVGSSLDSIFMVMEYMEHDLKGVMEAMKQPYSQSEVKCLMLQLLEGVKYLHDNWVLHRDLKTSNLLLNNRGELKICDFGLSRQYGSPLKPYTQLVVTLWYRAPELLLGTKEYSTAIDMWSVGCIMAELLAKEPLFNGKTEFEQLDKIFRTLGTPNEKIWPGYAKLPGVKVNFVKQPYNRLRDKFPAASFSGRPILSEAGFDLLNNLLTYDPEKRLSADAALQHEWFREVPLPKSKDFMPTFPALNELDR
# In short: as §1
# LOC_OS04G57630-cb004 = tested on: LOC_OS04G57630-cb004
# In short: as §1
# LOC_OS05G07850-cb002 = tested on: LOC_OS05G07850-cb002
# In short: as §1
# LOC_OS05G16824-cb004 = tested on: LOC_OS05G16824-cb004
# In short: as §1
# LOC_OS05G28520-cb001 = tested on: LOC_OS05G28520-cb001
# In short: as §1
# LOC_OS05G30820-cb001 = tested on: LOC_OS05G30820-cb001
# In short: as §1
# LOC_OS05G43570-cb004 = tested on: LOC_OS05G43570-cb004
# In short: as §1
# LOC_OS06G16330-cb003 = tested on: LOC_OS06G16330-cb003
# In short: as §1
# LOC_OS06G22820-cb001 = tested on: T3, LOC_OS06G22820-cb001
# T3 sequence (whole entry): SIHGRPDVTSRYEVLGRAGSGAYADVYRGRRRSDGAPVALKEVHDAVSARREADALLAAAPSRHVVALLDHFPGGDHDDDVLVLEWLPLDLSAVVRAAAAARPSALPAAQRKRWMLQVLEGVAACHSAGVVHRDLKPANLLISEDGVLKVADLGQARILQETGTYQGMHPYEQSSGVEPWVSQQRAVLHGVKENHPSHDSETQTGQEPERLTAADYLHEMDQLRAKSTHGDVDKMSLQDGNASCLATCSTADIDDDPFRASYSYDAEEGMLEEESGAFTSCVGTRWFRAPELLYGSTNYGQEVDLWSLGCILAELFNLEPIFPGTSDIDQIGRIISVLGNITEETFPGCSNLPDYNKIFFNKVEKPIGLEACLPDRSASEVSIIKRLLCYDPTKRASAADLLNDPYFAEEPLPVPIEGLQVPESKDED
# In short: as §1
# LOC_OS07G06570-cb004 = tested on: LOC_OS07G06570-cb004
# In short: as §1
# LOC_OS07G07230-cb001 = tested on: LOC_OS07G07230-cb001
# In short: as §1
# 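Further: purified Escherichia coli-expressed rice kinase domain construct.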
# LOC_OS06G16330-cb003, sequence (as listed by the source): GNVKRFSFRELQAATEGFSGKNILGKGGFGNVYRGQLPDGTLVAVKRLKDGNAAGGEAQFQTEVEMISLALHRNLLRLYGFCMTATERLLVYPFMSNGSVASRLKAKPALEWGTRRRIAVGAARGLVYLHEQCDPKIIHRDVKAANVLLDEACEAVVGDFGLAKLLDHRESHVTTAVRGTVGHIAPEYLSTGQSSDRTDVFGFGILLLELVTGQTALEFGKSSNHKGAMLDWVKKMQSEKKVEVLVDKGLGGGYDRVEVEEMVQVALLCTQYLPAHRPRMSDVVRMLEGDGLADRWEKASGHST
SMILES,thermal shift delta Tm (LOC_OS02G45750-cb003) [°C],thermal shift delta Tm (LOC_OS02G54510-cb004) [°C],thermal shift delta Tm (LOC_OS03G04050-cb001) [°C],thermal shift delta Tm (LOC_OS03G12390-cb001) [°C],thermal shift delta Tm (LOC_OS03G27990-cb004) [°C],thermal shift delta Tm (LOC_OS03G50450-cb001) [°C],thermal shift delta Tm (LOC_OS03G50810-cb003) [°C],thermal shift delta Tm (LOC_OS04G35114-cb001) [°C],thermal shift delta Tm (LOC_OS04G38480-cb003) [°C],thermal shift delta Tm (LOC_OS04G41100-cb001) [°C],thermal shift delta Tm (LOC_OS04G57630-cb004) [°C],thermal shift delta Tm (LOC_OS05G07850-cb002) [°C],thermal shift delta Tm (LOC_OS05G16824-cb004) [°C],thermal shift delta Tm (LOC_OS05G28520-cb001) [°C],thermal shift delta Tm (LOC_OS05G30820-cb001) [°C],thermal shift delta Tm (LOC_OS05G43570-cb004) [°C],thermal shift delta Tm (LOC_OS06G16330-cb003) [°C],thermal shift delta Tm (LOC_OS06G22820-cb001) [°C],thermal shift delta Tm (LOC_OS07G06570-cb004) [°C],thermal shift delta Tm (LOC_OS07G07230-cb001) [°C]
CN1CCN(S(=O)(=O)c2ccc(-c3cnc(N)c(C(=O)Nc4cccnc4)n3)cc2)CC1,3.58,0.11,0.29,1.18,0.73,0.63,0.87,2.43,1.65,0.85,0.6,7.93,1.41,0.68,0.46,-0.03,2.59,0.9,1.34,0.52
CNc1nc(-c2ccc3c(N)n[nH]c3c2)cc(N2C[C@@H](C(=O)NC3CCCCC3)CC[C@H]2C)n1,0.45,0.92,0.58,0.25,0.2,0.38,0.87,0.5,1.14,0.66,0.37,2.19,-1.52,0.81,0.31,0.65,0.1,0.79,1.92,0.33
COc1cc2ncnc(Nc3ccc(F)c(Cl)c3)c2cc1OCCCN1CCOCC1 [Gefitinib (ZD1839)],1.36,0.04,0.31,1.33,0.64,0.05,1.04,4.83,1.76,0.77,-0.05,9.4,-0.18,0.21,0.41,0.31,2.35,0.63,0.99,0.24
CN1CC[C@H](c2c(O)cc(O)c3c(=O)cc(-c4ccccc4Cl)oc23)[C@H](O)C1 [Flavopiridol (Alvocidib)],1.64,0.69,0.2,1.66,1.06,0.4,0.4,2.64,0.88,0.66,0.36,5.16,2.71,-0.27,0.85,0.07,3.19,1.43,0.96,0
CCCNC(=O)c1cn2ncnc(Nc3cc(C(=O)NC4CC4)ccc3C)c2c1C,0.71,0.18,0.45,-0.14,0.24,0.49,0.26,0.65,0.42,0.24,0.07,0.14,-4.13,0.31,0.52,0.2,-0.22,0.62,1.15,0.61
Cc1cc([C@@H](C)Nc2ccccc2C(=O)O)c2nc(N3CCOCC3)cc(=O)n2c1,0.61,0.49,0.29,0.3,0.29,0.63,0.56,0.73,0.55,0.37,0.31,-0.01,-0.08,0.3,0.51,0.63,-0.44,0.63,1.04,-0.17
CC(C)(C)NS(=O)(=O)c1cncc(-c2cc(F)c3nc(N)nn3c2)c1,0.74,0.24,0.64,0.19,0.94,0.53,0.4,0.87,0.98,0.29,0.3,1.74,0.61,0.78,0.53,0.59,0.88,0.87,1.73,0.06
CC#CC(=O)N1CC[C@@H](n2c(=O)n(-c3ccc(Oc4ccccc4)cc3)c3c(N)ncnc32)C1 [ONO-4059 (GS-4059) hydrochloride],0.78,0.65,0.51,-0.67,0.44,0.4,0.3,0.12,0.62,0.03,0.32,-0.32,-5.29,0.56,0.41,0.2,-0.41,0.35,0.52,0.73
Cc1cc(Nc2nc(N[C@@H](C)c3ncc(F)cn3)ncc2Cl)[nH]n1,3.59,2.58,0.1,5.26,0.82,2.31,3.08,1.86,2.03,0.47,0.37,10.9,8.64,0.22,1.6,0.91,7.15,0.49,0.97,0.17
